We go through 39 sequences from the OligoGym collection.
Further: reference of the scale not given here.

One assay concerns the target RNPEPL1. Nature of the assay: pooled miR-30 sensor sort-seq; sequence = guide strand. Particulars: shRNA.
TCAGGATAGTAGTCGTTGCGGA had a sensor-assay potency score (higher = more potent) of -0.665.

In turn, TGGCAGGAAGACAATGTCGTAC yielded a sensor-assay potency score (higher = more potent) of -1.01.

For the sequence TGAACTTGTACTTCTCCACATA, the sensor-assay potency score (higher = more potent) was -0.899.

In the case of TCTGTGTCTGCTTCAGCCTTGC, the sensor-assay potency score (higher = more potent) stood at 0.0808.

TTCTCGTAGGTGAACAGGTTCA yielded a sensor-assay potency score (higher = more potent) of -0.738.

Sequence TACAAGAGACAGGCTGTCCTGT came in with a sensor-assay potency score (higher = more potent) of 0.345.

In turn, TTCTGCGGTCCACAGCTGGAAA yielded a sensor-assay potency score (higher = more potent) of -1.5.

Sequence TAGTACACGAAGCAGTAGCCCT displayed a sensor-assay potency score (higher = more potent) of -0.845.

TAGGTCTCGGTGGTGATACGGC registered a sensor-assay potency score (higher = more potent) of -0.874.

The sequence TACTTCTCCACATAGGCTCGGA yielded a sensor-assay potency score (higher = more potent) of -0.423.

On to TAGGTGAACAGGTTCATCAGGT, for which the sensor-assay potency score (higher = more potent) worked out at 0.726.

The sequence TTGTACTTCTCCACATAGGCTC showed a sensor-assay potency score (higher = more potent) of -0.15.

The target in another assay is ROBO3. The assay is described as above. Particulars: shRNA.
TTGGGCTTGCACCTTGATCTGG displayed a sensor-assay potency score (higher = more potent) of -0.739.

In the case of TTCGTTGTAATATCTGTCGTCC, the sensor-assay potency score (higher = more potent) was 0.714.

In turn, TTTATAAACAAGTCTCAGGTGG returned a sensor-assay potency score (higher = more potent) of -0.186.

As to TCTTAGCACAGTACTTTGCTGG, the sensor-assay potency score (higher = more potent) was -0.938.

On to TTGGCCATTGTCTTGAACTGGA, for which the sensor-assay potency score (higher = more potent) is -0.232.

With TTTCCTTTGGTCTCGCACTGGA, the sensor-assay potency score (higher = more potent) is -0.00997.

The sequence TGTAGGTCCAACATTGTCCAGC yielded a sensor-assay potency score (higher = more potent) of -0.683.

TTCATCTGGGTGGAGCACCCGC: the sensor-assay potency score (higher = more potent) is -0.884.

TTCAGCTGCCGCACTCTCCCGT: the sensor-assay potency score (higher = more potent) is -0.447.

TTGTAATATCTGTCGTCCGGGT came in with a sensor-assay potency score (higher = more potent) of -0.931.

Consider TAGCACAGTACTTTGCTGGCTT, for which the sensor-assay potency score (higher = more potent) stood at 0.438.

The sequence TTGTCTTGAACTGGAGGTCATC returned a sensor-assay potency score (higher = more potent) of -1.28.

The target in another assay is ROCK2. The description is as above. The note with it: shRNA.
TTTTCTGACATTTTTAGTGTGT came in with a sensor-assay potency score (higher = more potent) of 0.278.

Turning to TCTATTGTTAGATTCCAGCTGC, the sensor-assay potency score (higher = more potent) amounted to 0.544.

Turning to TTTATCTGCTAGTCGTGCCTTT, the sensor-assay potency score (higher = more potent) amounted to 0.209.

Sequence TATTTTTATCTGCTAGTCGTGC gave a sensor-assay potency score (higher = more potent) of -0.412.

Turning to TAAAGCATTGGTTTCATCCAGT, the sensor-assay potency score (higher = more potent) is 0.0253.

TAACTTGGCAGTCTCCAGCAGG showed a sensor-assay potency score (higher = more potent) of -1.05.

In turn, TTTTGCTGTATCTTCATTGAAG displayed a sensor-assay potency score (higher = more potent) of -0.765.

TAGATGTCCATGTTTATCCAAG returned a sensor-assay potency score (higher = more potent) of -1.07.

With TTTCTAACTGTCTTAATGCTGA, the sensor-assay potency score (higher = more potent) was -0.42.

With TTGAGAAATACTGTTCTGCTTC, the sensor-assay potency score (higher = more potent) is 0.537.

On to TTCTGCTTCGAGCTGATCCTGG, for which the sensor-assay potency score (higher = more potent) is -0.437.

Another assay has as its target ROPN1. The assay is described as above. The note with it: shRNA.
TACAAGAAAATTGATTTTGGGT: the sensor-assay potency score (higher = more potent) amounted to 0.726.

As for TCACTGTGATTATACCATCAGG, the sensor-assay potency score (higher = more potent) is -1.52.

Sequence TATGGTCACATGATAAGACCTC registered a sensor-assay potency score (higher = more potent) of -0.256.

In the case of TCCACTTTGGCAATATACGTGT, the sensor-assay potency score (higher = more potent) was -0.784.
